According to PubChem BioAssay (NCATS):
Records with an inconclusive call do not appear. Calls of active or inactive are those of the source. Calls follow the shape of the dose curve; as a rule, active = well fitted curve in the direction sought with a large enough effect; inconclusive = small, poorly fitted or top-dose-only effect, or another doubt; inactive = no such curve, though single readings can be large; an effect the other way counts as inactive or inconclusive.

Columns and labels:
[1] = Primary qHTS for inhibitors of nuclear receptor binding SET domain protein 2 (NSD2) in an isogenic RCH-ACV NSD2 p.E1099K mutant (9B) (AID 1645876); also: potency is read from the fitted curve at half-maximal effect; nearly all actives have a fitted effect of over 70% in size
[2] = Primary qHTS for inhibitors of nuclear receptor binding SET domain protein 2 (NSD2) in an RCH-ACV wild type WT cells (2C) (AID 1645877); also: potency is read from the fitted curve at half-maximal effect; nearly all actives have a fitted effect of over 70% in size
[3] = target: Glutathione peroxidase 1 (Homo sapiens) (UniProt P07203); test: Primary qHTS Assay for Inhibitors of Recombinant Selenoprotein Glutathione Peroxidase 1 (GPX1) (AID 1845191); also: nearly all actives have a fitted effect of over 65% in size
Procedure, shortened: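 GPX1 10 nM, GR 100 nM, GSH 1 mM, NADPH 0.5 mM, CHP 0.5 mM (final). 30-min cpd preincubation, RT. Ex340/Em450 read t=0, t=15 min.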

[4] = target: Luciferin 4-monooxygenase (Photinus pyralis) (UniProt P08659); test: Primary firefly luciferase (FLuc) qHTS assay for identification of artifact compounds. (AID 1845220); conditions: outcome: dose series up to 54.1 µM unless noted; also: nearly all actives have a fitted effect of over 60% in size
Procedure, shortened: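 Reaction readout was CCD-imaged luminescence, taken 5 min after adding 10 nM purified firefly enzyme to compound-treated wells holding 10 uM luciferin and ATP in pH 7.6 buffer.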

[5] = Primary fluorescence-based thiol-reactive (MSTI) qHTS assay for identification of artifact compounds. (AID 1845221); also: nearly all actives have a fitted effect of over 65% in size; also: potency is read from the fitted curve at half-maximal effect
Procedure, shortened: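 In PBS pH 7.4 with 2% DMSO, each compound met 4 uM MSTI for one hour at ambient temperature, shielded from light, before fluorescence detection.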

[6] = tested on: Nanoluciferase (engineered Oplophorus gracilirostris luciferase); test: Primary Nanoluciferase (NLuc) qHTS assay for identification of artifact compounds. (AID 1845222);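 also: NLuc secreted into diluted conditioned medium of S16 cells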
Procedure, shortened: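 Concentration-response data were obtained by luminescence after 5 min with Nano-Glo substrate at 1:100. The enzyme was diluted S16 NLuc-expressing cell medium, preincubated with compound for 15 min at RT. Curves were fitted with a 4-parameter Hill model.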

CRL-7250 = normal cell line; test: Cytotoxic Profiling of Annotated Libraries Using Quantitative High-Throughput Screening (AID 1296008); conditions: Five cell lines viability, CellTiter-Glo ATP luminescence, 48-72 h; max response: hits give low values; also: nearly all actives have a fitted effect of over 60% in size; also: potency is read from the fitted curve at half-maximal effect; as to max response: % is scaled to controls: 0 for no effect and ±100 for the full control effect
Procedure, shortened: (§1)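 Compounds were pin-transferred onto cells and incubated 48 or 72 hr at 37 degree Celsius, 95% humidity. CellTiter-Glo was added, plates sat 10 min at room temperature, then ATP-coupled luminescence was imaged as the viability read-out.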

HEK293 = test: as above; conditions: Five cell lines viability, CellTiter-Glo ATP luminescence, 48-72 h; max response: hits give low values
Procedure, shortened: as §1

HaCat = test: as above; conditions: Five cell lines viability, CellTiter-Glo ATP luminescence, 48-72 h; max response: hits give low values
Procedure, shortened: as §1

KB-3-1 = test: as above; conditions: Five cell lines viability, CellTiter-Glo ATP luminescence, 48-72 h; max response: hits give low values
Procedure, shortened: as §1

NIH3T3 = test: as above; conditions: Five cell lines viability, CellTiter-Glo ATP luminescence, 48-72 h; max response: hits give low values
Procedure, shortened: as §1

C33A = test: Primary qHTS to identify gynecologic anti-cancer compounds using libraries of approved drugs and bioactive compounds (AID 1345084); conditions: Gynecologic cancer cell panel viability, ATPlite luminescence, 48 h; series mostly up to 57.5 µM; also: potency is read from the fitted curve at half-maximal effect; nearly all actives have a fitted effect of over 55% in size
Procedure, shortened: (§2)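 Five-concentration response, 48 h; readout is ATP-driven luciferase luminescence.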

CASKI = test: as above; conditions: Gynecologic cancer cell panel viability, ATPlite luminescence, 48 h; series mostly up to 57.5 µM
Procedure, shortened: as §2

Es-2 = test: as above; conditions: Gynecologic cancer cell panel viability, ATPlite luminescence, 48 h; series mostly up to 57.5 µM
Procedure, shortened: as §2

OV90 = test: as above; conditions: Gynecologic cancer cell panel viability, ATPlite luminescence, 48 h; series mostly up to 57.5 µM
Procedure, shortened: as §2

Tov-21-G = test: as above; conditions: Gynecologic cancer cell panel viability, ATPlite luminescence, 48 h; series mostly up to 57.5 µM
Procedure, shortened: as §2

[7] = target: Phospholipid hydroperoxide glutathione peroxidase GPX4 (Homo sapiens) (UniProt P36969); test: Primary qHTS Assay for Inhibitors of Recombinant Selenoprotein Glutathione Peroxidase 4 (GPX4) (AID 1845192); also: % is scaled to controls: 0 for no effect and ±100 for the full control effect; nearly all actives have a fitted effect of over 65% in size
Procedure, shortened: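 qHTS, GR-coupled: GPX4 200 nM + cpd 30 min RT → GSH 1 mM, NADPH 0.5 mM, GR 100 nM → CHP 0.5 mM start; fluor 340/450 at t0 and t15 min; no-enzyme wells as control.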

Hek293T = test: Primary qHTS to identify gynecologic anti-cancer compounds using libraries of approved drugs and bioactive compounds (AID 1345084); conditions: Gynecologic cancer cell panel viability, ATPlite luminescence, 48 h, control line for the selectivity index; series mostly up to 57.5 µM; also: potency is read from the fitted curve at half-maximal effect; nearly all actives have a fitted effect of over 55% in size
Procedure, shortened: as §2

PA-1 = test: as above; conditions: Gynecologic cancer cell panel viability, ATPlite luminescence, 48 h; series mostly up to 57.5 µM
Procedure, shortened: as §2

Tov112D = test: as above; conditions: Gynecologic cancer cell panel viability, ATPlite luminescence, 48 h; series mostly up to 57.5 µM
Procedure, shortened: as §2

Phospholipid hydroperoxide glutathione peroxidase GPX4 (Homo sapiens), sequence (P36969 whole entry, looked up): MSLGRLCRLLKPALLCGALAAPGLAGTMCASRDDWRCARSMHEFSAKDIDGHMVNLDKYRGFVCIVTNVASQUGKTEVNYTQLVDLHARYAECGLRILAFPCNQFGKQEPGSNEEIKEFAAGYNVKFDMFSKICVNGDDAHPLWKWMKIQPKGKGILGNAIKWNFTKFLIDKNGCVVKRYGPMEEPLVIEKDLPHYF
Glutathione peroxidase 1 (Homo sapiens), sequence (P07203 whole entry, looked up): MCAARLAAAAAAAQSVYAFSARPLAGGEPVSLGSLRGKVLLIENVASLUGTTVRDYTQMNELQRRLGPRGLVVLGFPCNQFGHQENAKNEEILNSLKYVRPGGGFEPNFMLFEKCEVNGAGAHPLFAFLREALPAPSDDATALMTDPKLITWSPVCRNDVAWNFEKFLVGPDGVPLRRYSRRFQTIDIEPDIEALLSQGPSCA

CC(=O)O[C@@H]1[C@@H](O)[C@H]2O[C@@H]3C=C(C)[C@@H](O)C[C@]3(CO)[C@]1(C)[C@]21CO1
active: Potency [1] 450 nM | Potency [2] 358 nM | Potency (CRL-7250) 1010 nM | Potency (HEK293) 321 nM | Potency (HaCat) 3.6 µM | Potency (KB-3-1) 805 nM | Potency (NIH3T3) 904 nM | Potency (C33A) 3.55 µM | Potency (CASKI) 3980 nM | Potency (Es-2) 2000 nM | Potency (OV90) 1410 nM | Potency (Tov-21-G) 4470 nM
inactive: Potency [3] | outcome [4] | Potency [5] | Potency [6]

C[C@H]1O[C@@H](O[C@H]2CC[C@]3(CO)C4CC[C@]5(C)[C@@H](C6=CC(=O)OC6)CC[C@]5(O)[C@@H]4CC[C@H]3C2)[C@H](O)[C@H](O)[C@@H]1O[C@@H]1O[C@H](CO)[C@@H](O)[C@H](O)[C@H]1O (some centres not stated)
active: Potency [1] 608 nM | Potency [2] 1080 nM | Potency [5] 3.16 µM | Potency (CRL-7250) 1220 nM | Potency (HEK293) 1530 nM | Potency (HaCat) 5.44 µM | Potency (KB-3-1) 1930 nM | Potency (C33A) 1.12 µM | Potency (CASKI) 6310 nM | Potency (Es-2) 3550 nM | Potency (Hek293T) 3160 nM | Potency (PA-1) 3160 nM | Potency (Tov-21-G) 2820 nM | Potency (Tov112D) 1120 nM
inactive: Potency [3] | Potency [7] | outcome [4] | Potency [6] | max response (NIH3T3) -2.67%

CC[C@@H]1C[C@H]2CC[C@H](O2)[C@H](C)C(=O)O[C@@H](C)C[C@@H]2CC[C@@H](O2)[C@@H](C)C(=O)O[C@H](CC)C[C@H]2CC[C@H](O2)[C@H](C)C(=O)O[C@@H](C)C[C@@H]2CC[C@@H](O2)[C@@H](C)C(=O)O1
inactive: Potency [3] | outcome [4] inactive [at 25.7 µM] | Potency [6]
active: Potency [1] 19.2 nM | Potency [2] 21.6 nM | Potency (CRL-7250) 385 nM | Potency (HEK293) 54.4 nM | Potency (HaCat) 1.53 µM | Potency (KB-3-1) 38.5 nM | Potency (NIH3T3) 86.2 nM | Potency (C33A) 0.316 µM | Potency (CASKI) 447 nM | Potency (Es-2) 708 nM | Potency (Hek293T) 631 nM | Potency (OV90) 398 nM | Potency (PA-1) 355 nM | Potency (Tov-21-G) 794 nM | Potency (Tov112D) 562 nM

C[C@H]1O[C@@H](O[C@H]2CC[C@]3(C=O)C4CC[C@]5(C)[C@@H](C6=CC(=O)OC6)CC[C@]5(O)[C@@H]4CC[C@]3(O)C2)C[C@@H](O)[C@@H]1O (some centres not stated)
active: Potency [1] 31.7 nM | Potency [2] 31.7 nM | Potency (CRL-7250) 22.4 nM | Potency (HEK293) 25.2 nM | Potency (HaCat) 0.502 µM | Potency (KB-3-1) 89.3 nM | Potency (C33A) 0.0891 µM | Potency (CASKI) 355 nM | Potency (Es-2) 141 nM | Potency (Hek293T) 141 nM | Potency (OV90) 316 nM | Potency (Tov-21-G) 126 nM | Potency (Tov112D) 25.1 nM
inactive: Potency [3] | Potency [7] | outcome [4] | Potency [5] | Potency [6] | max response (NIH3T3) -1.6%

CC1=C[C@H]2O[C@@H]3C[C@H]4OC(=O)/C=C/C=C/C(=O)OCC/C(C)=C/C(=O)OC[C@@]2(CC1)[C@]4(C)[C@]31CO1
inactive: Potency [3] | Potency [7] | outcome [4] inactive [at 25.7 µM] | Potency [5]
active: Potency [1] 5.6 nM | Potency [2] 3.2 nM | Potency (CRL-7250) 25.2 nM | Potency (HEK293) 8 nM | Potency (HaCat) 0.112 µM | Potency (KB-3-1) 20 nM | Potency (NIH3T3) 28.2 nM | Potency (CASKI) 112 nM | Potency (Es-2) 25.1 nM | Potency (PA-1) 70.8 nM | Potency (Tov-21-G) 89.1 nM
